The values below come from PubChem BioAssay.

This assay in a line: small-molecule microarray binders of probe aNog, primary screen, biochemical, biotinylated probe, 635/667 nm fluorescence (AID 1115).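 Also: probe is biotinylated aNog protein used at 0.15 µg/mL for 1 h at 4 C; z-score combines 667 nm fluorescence of each spot with its signal to noise.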 The settings on record: higher = more signal.
Regarding `COC(=O)c1nc2oc1CC[C@@H](CO)NC(=O)N(C)Cc1cnnn1C[C@H](Cc1ccccc1)NC2=O`, the composite z-score was -0.321.
Then `CCOC(=O)C1=CC[C@@H](c2cccc(Cl)c2)N(S(=O)(=O)c2ccc(C)cc2)C1`, with 0.424; and `C=C(COC)/C(=C/C[C@H](OC(=O)c1ccncc1)c1ccccc1OCCO)c1cnc2ccccc2c1`, with 0.0481; and `C[C@@H]1ON(c2ccc(C(=O)OC(C)(C)C)cc2)[C@H](c2ccc(O)cc2)[C@H]1C(=O)N1C(=O)OC[C@H]1Cc1ccccc1`, with 0.495.
Then `CC(C)N1C(=O)C[C@@](C(=O)NCCCN(C)C)(c2ccc([N+](=O)[O-])cc2)[C@H]1c1ccc(CO)cc1`, with -0.141.
Then `COC(=O)C(CC#Cc1ccc2c(c1)[C@]1(C(=O)N2)[C@H](C(=O)N2CCN(c3ncccn3)CC2)[C@H]2C(=O)O[C@H](c3ccccc3)[C@H](c3ccccc3)N2[C@@H]1c1ccc(OCCO)cc1)C(=O)OC`, with 0.0574; and `CN(C)CCCNC(=O)[C@@]1(C)c2ccccc2C(=O)N(Cc2ccccc2)[C@H]1c1ccc(CO)cc1`, with -0.33.
For the compound `CC(C)C(=C=CC[C@H](O)c1cccc(OCCO)c1)C[C@H](O)c1cc(Cl)cc(Cl)c1O`, the composite z-score was determined as 0.0083.
Then `COCCCNC(=O)[C@@]1(Cc2ccccc2N=[N+]=[N-])N=C(c2ccc(OCCCO)cc2)O[C@H]1c1ccccc1`, with 1.76.
`COc1ccc([Si](C)(C)[C@@H]2[C@@H](CC(=O)N3Cc4ccccc4C[C@H]3CO)O[C@]3(C(=O)N(Cc4cccc(N5C(=O)c6cccc7cccc5c67)c4)c4ccccc43)[C@H]2C)cc1` yielded a composite z-score of -0.237.
Then `COc1ccc([Si](C)(C)[C@@H]2[C@@H](CC(=O)N(CCO)Cc3ccccc3)O[C@]3(C(=O)N(Cc4cccc(N5CCOC5=O)c4)c4ccccc43)[C@H]2C)cc1`, with -0.237; and `CC(=O)c1ccc(C(O)C2C=CC3C(=O)N(c4ccccc4)C(=O)C3N2Nc2ccc(C#N)cc2)cc1` (stereo unspecified), with -0.409; and `COC1OC[C@]2(C)[C@H]3C4=C(CN2C(=O)OC(C)(C)C)[C@H](C)C(CO)C(CO)C4CC[C@@H]13` (stereo partly specified), with 1.04.
For the compound `COCCCNC(=O)[C@@]1(Cc2ccccc2CN=[N+]=[N-])N=C(c2ccc(OCCCO)cc2)O[C@H]1c1ccccc1`, the composite z-score was 0.999.
With `COc1cc(CO)cc(I)c1O[C@H]1C=C(C(=O)NCCO)C[C@@H](NCc2ccc(F)cc2)[C@@H]1O` the figure was -0.506; with `C=CCC(OC(C)=O)[C@@H]1[C@@H](N(Cc2cccc3ccccc23)C(=O)Cc2ccc(F)cc2)c2cc(OCCCO)ccc2N1C(=O)c1ccc2ccccc2n1` (stereo partly specified), -0.432; with `[N-]=[N+]=Nc1ccccc1[C@H]1OC(c2ccc(OCCCO)cc2)=N[C@@]1(Cc1ccccc1)C(=O)N1CCCCC1`, 1.28.
Then `O=C(NCc1ccccc1)[C@@H]1c2ccccc2C(=O)N(Cc2ccccc2C(F)(F)F)[C@H]1c1ccc(CO)cc1`, with -0.383.
Take `CC=CC(O)C1C=CC2C(=O)N(c3ccccc3)C(=O)C2N1Nc1ccccc1F` (stereo unspecified): the composite z-score came to 1.07.
In the case of `O=C1O[C@H](c2ccccc2)[C@H](c2ccccc2)N2[C@H]1[C@@H](C(=O)O)[C@]1(C(=O)Nc3ccc(C#CC4=CCCCC4)cc31)[C@H]2c1ccc(O)cc1`, the composite z-score is -0.213.
Then `C=CCOC(=O)[C@H]1[C@@H]2C(=O)O[C@@H](c3ccccc3)[C@@H](c3ccccc3)N2[C@@H](c2ccc(OCCOC(=O)[C@@H]3C[C@@H]4C(=O)N5CCC[C@H]5C(=O)N4[C@@H]3c3ccc(O)cc3)cc2)[C@]12C(=O)Nc1ccc(I)cc12`, with 0.633; and `CCCC[C@@H]1C[C@H]1[C@@H](NC(=O)c1ccccc1)c1ccc(C(F)(F)F)cc1`, with -0.194; and `C=C(C)c1cc2c(c(CCCCCC)n1)[Si](C(C)C)(C(C)C)OC2`, with -0.295.
Then `COC(=O)[C@@]1(Cc2ccc(OC)cc2)[C@@H]2C(=CC(=O)[C@H]2CC(=O)C(=O)N(C)C)CN1C(=O)c1ccccc1`, with 2.25; and `COC(=O)c1cn(C[C@@H](Cc2ccccc2)NC(=O)N[C@H](CO)CCc2oc(C(C)=O)c(C(=O)OC)c2C(=O)OC)nn1`, with -0.0789; and `COCCOC(=O)N1C(=O)[C@@]2(c3cc(C#CC4(O)CCCCCC4)ccc31)[C@H](c1ccc(O)cc1)N1[C@H](c3ccccc3)[C@H](c3ccccc3)OC(=O)[C@H]1[C@@H]2C(=O)NC[C@H](O)c1ccccc1`, with 0.0896.
With `C=C(C)C1CCC(C(O)C2C=CC3C(=O)N(C)C(=O)C3N2N2CCCCC2)CC1` (stereo unspecified) the figure was 0.751; with `CC(C)(C)N1CC=CC23O[C@@H]4C=CCOC(=O)[C@@H]4[C@H]2C(=O)N(CCCCCCO)[C@@H]3C1=O` (stereo partly specified), -0.357; with `COc1ccc(-c2cc3c(c(CCc4ccccc4)n2)[Si](C(C)C)(C(C)C)OC3)cn1`, -0.115.
In the case of `C=CCOC(=O)[C@H]1[C@@H]2C(=O)O[C@@H](c3ccccc3)[C@@H](c3ccccc3)N2[C@@H](c2ccc(OCCOC(=O)[C@@H]3C[C@@H]4C(=O)N[C@@H](CCCCNC(C)=O)C(=O)N4[C@@H]3c3ccc(O)cc3)cc2)[C@]12C(=O)Nc1ccc(I)cc12`, the composite z-score stood at 0.381.
With `COc1ccc(CCNC(=O)[C@@]2(Sc3ccc(C)cc3)CC(=O)N(C3Cc4ccccc4C3)[C@@H]2c2ccc(CO)cc2)cc1` the figure was 0.557; with `COCCCNC(=O)[C@@]1(Sc2ccc(C)cc2)CC(=O)N(C2CCCCC2)[C@@H]1c1ccc(CO)cc1`, 0.684.
Then `COCCCNC(=O)[C@]1(CCS(=O)(=O)c2ccccc2)N=C(c2ccc(OCCCO)cc2)O[C@@H]1c1ccccc1N=[N+]=[N-]`, with 0.698; and `CN(C)CCCNC(=O)[C@@H]1c2ccccc2C(=O)N(Cc2ccccc2Cl)[C@H]1c1ccc(CO)cc1`, with 0.213.
With `CO[C@H]1O[C@H](CO)[C@@H](OC(=O)Nc2ccccc2-c2ccccc2)[C@H](OC(=O)Nc2ccc3c(c2)OCO3)[C@H]1OC(=O)Nc1ccc2c(c1)OCO2` the figure was 1.19.
`CCCCCCCCCCC(O)C1C=CC2C(=O)N(C)C(=O)C2N1NC(=O)OC(C)(C)C` (stereo unspecified): the composite z-score was found to be 0.3.
